Assay results reported in PubChem BioAssay (NCATS).
Records with an inconclusive call do not appear. Entries that show only a call come without a potency. Active and inactive are the calls of the source. Unless noted, the call rests on the fitted dose curve.

How the values were obtained:
[1] = Inducers of the Endoplasmic Reticulum Stress Response (ERSR) in human glioma: Validation (AID 504836; active means well fitted curve in the direction sought with a large enough effect; an effect the other way counts as inactive or inconclusive)
In short: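 Stably transfected U87-MG glioma cells carrying a GRP78-based luciferase sensor; 16 h compound incubation. Luminescence end-point read 10 min after Bright-Glo addition at room temperature.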

[2] = qHTS for Inhibitors of the Functional Ribonucleoprotein Complex (vRNP) of Lassa (LASV) Arenavirus: LASV Primary Screen - GLuc reporter signal (AID 1347082; calls by dose curve; tested in HEK293 reporter line; further: nearly all actives have a fitted effect of over 60% in size; further: potency means the concentration at half of the fitted maximal effect)
[3] = qHTS for Inhibitors of the Functional Ribonucleoprotein Complex (vRNP) of Lassa (LASV) Arenavirus: Viability assay - alamar blue signal for LASV Primary Screen (AID 1347083; calls by dose curve; tested in HEK293 reporter line; further: nearly all actives have a fitted effect of over 80% in size; further: potency means the concentration at half of the fitted maximal effect)
[4] = qHTS for Inhibitors of the Functional Ribonucleoprotein Complex (vRNP) of Lymphocytic Choriomeningitis Arenaviruses (LCMV): Viability assay - alamar blue signal for LCMV Primary Screen (AID 1347085; calls by dose curve; tested in HEK293 reporter line; further: nearly all actives have a fitted effect of over 80% in size; further: potency means the concentration at half of the fitted maximal effect)
[5] = target: Nucleoprotein (Lymphocytic choriomeningitis virus (strain Armstrong)) (UniProt P09992); assay: qHTS for Inhibitors of the Functional Ribonucleoprotein Complex (vRNP) of Lymphocytic Choriomeningitis Arenaviruses (LCMV): LCMV Primary Screen - GLuc reporter signal (AID 1347086); further: nearly all actives have a fitted effect of over 70% in size; further: potency means the concentration at half of the fitted maximal effect
Chain of Nucleoprotein (Lymphocytic choriomeningitis virus (strain Armstrong)) (P09992 whole entry, looked up): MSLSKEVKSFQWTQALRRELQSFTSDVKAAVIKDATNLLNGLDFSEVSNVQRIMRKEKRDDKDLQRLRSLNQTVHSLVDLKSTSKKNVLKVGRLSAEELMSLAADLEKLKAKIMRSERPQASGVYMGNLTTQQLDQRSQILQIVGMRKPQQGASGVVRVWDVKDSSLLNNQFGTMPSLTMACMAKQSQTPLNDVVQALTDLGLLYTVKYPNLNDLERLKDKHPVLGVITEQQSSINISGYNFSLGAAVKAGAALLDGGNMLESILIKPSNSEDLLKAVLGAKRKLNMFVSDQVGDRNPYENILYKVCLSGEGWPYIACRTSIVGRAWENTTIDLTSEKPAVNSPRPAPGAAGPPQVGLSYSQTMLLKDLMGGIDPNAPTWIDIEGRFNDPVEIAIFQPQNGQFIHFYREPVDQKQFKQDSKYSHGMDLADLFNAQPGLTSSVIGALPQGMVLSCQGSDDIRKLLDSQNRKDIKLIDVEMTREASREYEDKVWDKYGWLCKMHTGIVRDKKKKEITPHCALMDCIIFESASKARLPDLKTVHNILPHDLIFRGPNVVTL

[6] = Cytotoxicity counterscreen for inhibitors of SARS-CoV-2 cell entry (AID 1645845); further: nearly all actives have a fitted effect of over 50% in size
In short: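 HEK293-ACE2 cells (Expi293F stably expressing human ACE2) seeded overnight, then compound for 1 h plus 48 h at 37C. Viability as ATP content by luminescence; normalized to wells with cells and media-only wells.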

[7] = Primary qHTS to identify inhibitors of SARS-CoV-2 cell entry (AID 1645846); settings: activity change, negative = inhibition: at 57.1 µM (top of the series) unless noted; further: nearly all actives have a fitted effect of over 45% in size; further: potency means the concentration at half of the fitted maximal effect
In short: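 Data are normalized to wells receiving SARS-CoV-2-S pseudoparticles and those given bald particles. Entry signal was luciferase luminescence in stable hACE2 Expi293F cells, 48 hr post-infection, after 1 hr compound pretreatment.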

[8] = target: Alpha-galactosidase (Coffea arabica) (UniProt Q42656); assay: Counterscreen for Glucocerebrosidase Inhibitors: qHTS Assay for Coffee Bean alpha-Galactosidase at pH 4.5 (AID 957; active means well fitted curve in the direction sought with a large enough effect; an effect the other way counts as inactive or inconclusive)
Chain of Alpha-galactosidase (Coffea arabica) (Q42656 whole entry, looked up): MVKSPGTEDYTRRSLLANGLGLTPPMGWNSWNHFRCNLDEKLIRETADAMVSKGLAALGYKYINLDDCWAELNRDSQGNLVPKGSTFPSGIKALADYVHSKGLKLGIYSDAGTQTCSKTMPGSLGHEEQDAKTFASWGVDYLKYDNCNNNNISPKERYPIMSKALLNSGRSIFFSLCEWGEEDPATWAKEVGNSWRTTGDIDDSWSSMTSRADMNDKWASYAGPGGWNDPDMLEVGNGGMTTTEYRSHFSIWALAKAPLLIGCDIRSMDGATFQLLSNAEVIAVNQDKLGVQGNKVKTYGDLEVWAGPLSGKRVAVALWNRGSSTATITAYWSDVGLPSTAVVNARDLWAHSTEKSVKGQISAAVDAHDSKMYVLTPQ
In short: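 AC50 values derive from Hill-equation modeling of concentration-response data, normalized to no-enzyme and full-activity controls. The pH 4.5 citrate assay used 2 nM coffee bean enzyme and 80 uM fluorogenic substrate for 20 min.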

[9] = target: Alpha-galactosidase (Coffea arabica) (UniProt Q42656); assay: Counterscreen for Glucocerebrosidase Inhibitors: qHTS Assay for Coffee Bean alpha-Galactosidase at pH 5.9 (AID 998; active means well fitted curve in the direction sought with a large enough effect; an effect the other way counts as inactive or inconclusive)
In short: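 Green coffee bean enzyme (2 nM) with 4-methylumbelliferyl alpha-D-galactopyranoside (80 uM) in 50 mM citric acid, 0.005% Tween-20, pH 5.9, 20 min at room temperature; compounds 0.7 nM–77 uM. Stopped at pH 10, fluorescence Ex365/Em440; Hill-fit AC50.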

[10] = Validation screen for inhibitors of Lassa infection (AID 463096)
[11] = target: Arylsulfatase A (Homo sapiens) (UniProt P15289); assay: qHTS screen for enhancers of Arylsulfatase A (ASA1): LOPAC Validation Assay (AID 720538; active means well fitted curve in the direction sought with a large enough effect; an effect the other way counts as inactive or inconclusive)
Chain of Arylsulfatase A (Homo sapiens) (P15289 whole entry, looked up): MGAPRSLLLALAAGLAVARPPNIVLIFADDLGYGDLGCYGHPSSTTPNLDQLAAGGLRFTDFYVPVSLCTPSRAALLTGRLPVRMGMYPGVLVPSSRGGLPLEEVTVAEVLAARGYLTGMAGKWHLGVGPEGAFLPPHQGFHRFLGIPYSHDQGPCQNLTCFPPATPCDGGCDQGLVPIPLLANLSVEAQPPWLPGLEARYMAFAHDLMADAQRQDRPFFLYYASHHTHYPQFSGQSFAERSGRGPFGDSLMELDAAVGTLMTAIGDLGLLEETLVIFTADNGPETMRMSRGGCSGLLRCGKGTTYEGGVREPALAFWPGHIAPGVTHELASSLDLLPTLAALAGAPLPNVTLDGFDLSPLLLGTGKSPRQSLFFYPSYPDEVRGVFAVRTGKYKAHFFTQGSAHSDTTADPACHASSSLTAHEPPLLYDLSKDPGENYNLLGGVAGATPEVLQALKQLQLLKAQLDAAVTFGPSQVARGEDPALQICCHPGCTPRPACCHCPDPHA
In short: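 First, ASA-I179S fibroblasts from an MLD patient adhered for 6 hrs. Next, compounds were added for 48h. Then pNCS substrate (0.5mM final) with lysis buffer reacted 14h at room temperature before NaOH stop and fluorescence measurement.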

[12] = qHTS profiling of the MIPE4 collection as inhibitors of Plasmodium falciparum (3D7) proliferation (AID 743344; call rule not given here); settings: P. falciparum 3D7 in erythrocytes, SYBR Green DNA fluorescence, 72 h; at 28.5 µM (top of the series) unless noted
In short: (§1)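 Erythrocytes infected with P. falciparum (0.3% parasitemia, 2.5% hematocrit) incubated with compounds 72 h at 37 C, 5% CO2. Lysis with saponin/Triton buffer containing SYBR Green I, overnight at room temperature in the dark; DNA fluorescence (485/535 nm) normalised to 0.29 uM artemisinin and DMSO.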

[13] = qHTS profiling of the MIPE4 collection as inhibitors of Plasmodium falciparum (DD2) proliferation (AID 743345; call rule not given here); settings: P. falciparum Dd2 in erythrocytes, SYBR Green DNA, 72 h; at 28.5 µM (top of the series) unless noted
In short: as §1

[14] = qHTS assay for small molecule agonists of the antioxidant response element (ARE) signaling pathway (AID 651741; active means well fitted activation curve with a large enough effect in the signal ratio; the % refers to the signal ratio; further: potency means the concentration at half of the fitted maximal effect)
In short: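 HepG2 ARE-bla cells plated at 2,000 cells/well and incubated 5 h at 37 C/5% CO2 received 23 nL compound in DMSO. After 16 h at 37 C, LiveBLAzer B/G FRET substrate was applied for 2 h at room temperature and fluorescence read.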

CCNC(=O)[C@H]1O[C@@H](n2cnc3c(N)nc(NCCc4ccc(CCC(=O)O)cc4)nc32)[C@H](O)[C@@H]1O
outcome [1]: inactive | Potency [2]: inactive | Potency [3]: inactive | Potency [4]: inactive | Potency [5]: inactive | Potency [6]: inactive | Potency [7]: inactive

NC(=O)c1cccc(N)c1
outcome [8]: inactive | outcome [9]: inactive | Potency [10]: inactive | outcome [1]: inactive | Potency [2]: inactive | Potency [3]: inactive | Potency [4]: inactive | Potency [5]: inactive | Potency [6]: inactive | Potency [7]: inactive

O=C1NC(=O)/C(=C/c2ccc(-c3ccc(F)cc3O)o2)S1
outcome [1]: inactive | Potency [2]: inactive | Potency [3]: inactive | Potency [4]: inactive | Potency [5]: inactive | Potency [6]: inactive | Potency [7]: inactive

CN1C2CCC1CC(OC(=O)C(CO)c1ccccc1)C2 (stereo not given)
Potency [10]: inactive | Potency [11]: inactive | parasite growth, % of DMSO control [12]: 88.6% | parasite growth remaining, % of DMSO control (lower = more inhibition) [13]: 94.5% | Potency [2]: inactive | Potency [3]: inactive | Potency [4]: inactive | Potency [5]: inactive | Potency [6]: inactive | activity change, negative = inhibition [7]: -16.5%

COc1cccc(-c2cc(=O)c3ccccc3o2)c1N
outcome [8]: inactive | outcome [9]: inactive | outcome [1]: inactive | Potency [2]: inactive | Potency [3]: inactive | Potency [4]: inactive | Potency [5]: inactive | Potency [6]: inactive | Potency [7]: inactive

O=C1c2cccc(O)c2C(=O)c2c(O)cc(CO)cc21
Potency [14]: 12.2 µM (active) | parasite growth, % of DMSO control [12]: 321% | parasite growth remaining, % of DMSO control (lower = more inhibition) [13]: 99.1% | Potency [2]: inactive | Potency [3]: inactive | Potency [4]: inactive | Potency [5]: inactive | Potency [6]: inactive | activity change, negative = inhibition [7]: -12.6%

C[Se]CCC(N)C(=O)O (stereo not given)
Potency [2]: inactive | Potency [3]: inactive | Potency [4]: inactive | Potency [5]: inactive | Potency [6]: inactive | activity change, negative = inhibition [7]: -2.1% [at 114 µM]

O=C(Nc1ccccc1Br)N[C@@H]1CCN(c2ccc(C(F)(F)F)cn2)C1
Potency [2]: inactive | Potency [3]: inactive | Potency [4]: inactive | Potency [5]: inactive | Potency [6]: inactive | activity change, negative = inhibition [7]: -27.3%

CNc1nc(Nc2ccc(C(=O)N3CCOCC3)cc2OC)ncc1Cl
Potency [2]: inactive | Potency [3]: 24.3 µM (active) | Potency [4]: inactive | Potency [5]: inactive | Potency [6]: inactive | Potency [7]: inactive

Cc1ccc(S(=O)(=O)OCC(=O)Nc2ccc(C(=O)O)c(O)c2)cc1
Potency [2]: inactive | Potency [3]: inactive | Potency [4]: inactive | Potency [5]: inactive | Potency [6]: inactive | activity change, negative = inhibition [7]: 2.59%

CCC(C)N(C)C(=O)c1cc2ccccc2c(-c2ccccc2Cl)n1 (stereo not given)
Potency [10]: inactive | outcome [1]: inactive | Potency [2]: inactive | Potency [3]: inactive | Potency [4]: inactive | Potency [5]: inactive | Potency [6]: inactive | activity change, negative = inhibition [7]: 4.18%

Oc1cc2c(cc1O)C1c3ccc(O)c(O)c3OCC1(O)C2 (stereo not given)
Potency [2]: inactive | Potency [3]: inactive | Potency [4]: inactive | Potency [5]: inactive | Potency [6]: inactive | activity change, negative = inhibition [7]: -5.64%

CCN1/C(=C/C(C)=O)Sc2ccc(OC)cc21
outcome [8]: inactive | outcome [9]: inactive | Potency [10]: inactive | outcome [1]: inactive | Potency [2]: inactive | Potency [3]: inactive | Potency [4]: inactive | Potency [5]: inactive | Potency [6]: inactive | activity change, negative = inhibition [7]: -1.33%

O=c1c(O)c(-c2ccc(O)cc2O)oc2cc(O)cc(O)c12
outcome [8]: inactive | outcome [9]: inactive | outcome [1]: inactive | Potency [2]: inactive | Potency [3]: inactive | Potency [4]: inactive | Potency [5]: inactive | Potency [6]: inactive | activity change, negative = inhibition [7]: 0.962%

COc1cc(SC)ccc1C(=O)N1CCC(Cc2ccccc2)CC1
outcome [1]: inactive | Potency [2]: inactive | Potency [3]: inactive | Potency [4]: inactive | Potency [5]: inactive | Potency [6]: inactive

CCCc1c(OCCCOc2ccc(OCC(=O)O)cc2)ccc(C(C)=O)c1O
outcome [8]: inactive | outcome [9]: inactive | Potency [10]: inactive | outcome [1]: inactive | Potency [2]: inactive | Potency [3]: inactive | Potency [4]: inactive | Potency [5]: inactive | Potency [6]: inactive | activity change, negative = inhibition [7]: -13.9%

Cc1nc(N)ncc1-c1nc(N2CCOCC2)c2sc(C(C)(C)O)cc2n1
Potency [2]: 1.53 µM (active) | Potency [3]: 0.863 µM (active) | Potency [4]: 1.09 µM (active) | Potency [5]: 1.72 µM (active) | Potency [7]: 7.94 µM (active)

CC(C)C[C@H](NC(=O)[C@@H](NC(=O)c1cccc(-c2ccccc2)n1)[C@@H](C)O)B(O)O
Potency [2]: 0.685 µM (active) | Potency [3]: 0.544 µM (active) | Potency [4]: 1.09 µM (active) | Potency [5]: 1.09 µM (active) | activity change, negative = inhibition [7]: -97.4% [at 27.1 µM]

CC[C@H](C=C[C@@H](C)[C@H]1CC[C@H]2[C@@H]3CC=C4C[C@@H](O)CC[C@]4(C)[C@@H]3CC[C@]12C)C(C)C
parasite growth, % of DMSO control [12]: 84.3% [at 9.64 µM] | Potency [2]: inactive | Potency [3]: inactive | Potency [4]: inactive | Potency [5]: inactive | Potency [6]: inactive | Potency [7]: inactive

CC(C)N(CCC(=O)c1ccc2ccccc2c1)Cc1ccccc1
outcome [8]: inactive | outcome [9]: inactive | outcome [1]: inactive | Potency [2]: inactive | Potency [3]: inactive | Potency [4]: inactive | Potency [5]: inactive | Potency [6]: inactive
